Among the data in PubChem BioAssay (NCATS) are Potency, activity change, negative = inhibition and outcome values, retold here.

Each structure is given as a SMILES string. Values joined by “and” are separate entries in the source; they are usually repeats but may differ in a detail not shown here. Identical values can stand only once. Records with an inconclusive call do not appear. Some compounds were tested as several samples or in several runs, with calls that do not always agree. Active and inactive are the calls of the source. Unless noted, calls follow the shape of the full dose curve. Numbered stars: 1 amine (or outer) side, 2 acyl side, 3 side chain; on linkers, the order of the positions; unused ones are H or OH. Bridge positions count the residues as written; N and C are the ends. Square brackets hold non-standard residues; d marks the D form. Peptide text beside a SMILES is read from it. I, II: the chains in the order shown. Actinocin(9to1) = Cc1c2oc3c(C)ccc(C(=O)[*:1])c3nc-2c(C(=O)[*:2])c(N)c1=O; NMeV = CN[C@H](C(=O)O)C(C)C; Sar = CNCC(=O)O

A short description of assay [1]: Primary qHTS to identify inhibitors of SARS-CoV-2 cell entry (AID 1645846). Also: nearly all actives have a fitted effect of over 45% in size. Also: potency is read from the fitted curve at half-maximal effect. The following applies: SARS-CoV-2 pseudovirus cell entry assay, luminescence; activity change, negative = inhibition: at 57.1 µM (top of the series) unless noted; series mostly up to 57.1 µM. Put shortly:
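Data are normalized to wells receiving SARS-CoV-2-S pseudoparticles and those given bald particles. Entry signal was luciferase luminescence in stable hACE2 Expi293F cells, 48 hr post-infection, after 1 hr compound pretreatment.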
(In general: Quantitative high-throughput screening tests each substance at several concentrations.)

A short description of assay [2]: Primary qHTS for inhibitors of nuclear receptor binding SET domain protein 2 (NSD2) in an isogenic RCH-ACV NSD2 p.E1099K mutant (9B) (AID 1645876; active = well fitted curve in the direction sought with a large enough effect; an effect the other way counts as inactive or inconclusive; also: nearly all actives have a fitted effect of over 70% in size; also: potency is read from the fitted curve at half-maximal effect). As to conditions: RCH-ACV NSD2 E1099K (9B) viability, CellTiter-Glo, 72 h; series mostly up to 44.9 µM.
Assay [3] in a line: Primary qHTS for inhibitors of nuclear receptor binding SET domain protein 2 (NSD2) in an RCH-ACV wild type WT cells (2C) (AID 1645877; active = well fitted curve in the direction sought with a large enough effect; an effect the other way counts as inactive or inconclusive; also: nearly all actives have a fitted effect of over 70% in size; also: potency is read from the fitted curve at half-maximal effect). As to conditions: RCH-ACV (leukaemia line) NSD2 WT (2C) viability, CellTiter-Glo, 72 h; series mostly up to 44.9 µM.
The target of the next assay is Papain (Carica papaya) (UniProt P00784). The assay is described as follows: Primary qHTS assay for inhibitors of the protease papain (AID 1645873; active = well fitted curve in the direction sought with a large enough effect; an effect the other way counts as inactive or inconclusive;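 also: papain turnover of Z-FR-AMC read as the AMC fluorescence gain over 10 min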; also: potency is read from the fitted curve at half-maximal effect; as to activity change, negative = inhibition: % is scaled to controls: 0 for no effect and ±100 for the full control effect). As to conditions: papain Z-FR-AMC cleavage, AMC fluorescence; series mostly up to 49.8 µM.
Papain (Carica papaya), sequence (P00784 whole entry, looked up): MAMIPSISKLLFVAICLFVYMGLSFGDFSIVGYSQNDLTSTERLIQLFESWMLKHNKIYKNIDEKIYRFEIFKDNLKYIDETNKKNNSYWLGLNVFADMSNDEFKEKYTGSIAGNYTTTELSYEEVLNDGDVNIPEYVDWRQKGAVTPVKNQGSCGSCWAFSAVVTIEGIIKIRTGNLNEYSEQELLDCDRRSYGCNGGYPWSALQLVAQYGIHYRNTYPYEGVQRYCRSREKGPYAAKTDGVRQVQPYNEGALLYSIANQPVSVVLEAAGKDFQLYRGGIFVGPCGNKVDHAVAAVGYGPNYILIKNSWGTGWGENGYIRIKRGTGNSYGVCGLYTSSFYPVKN
Assay [4] has as its target Rap guanine nucleotide exchange factor 3 (Homo sapiens) (UniProt O95398). Nature of the assay: Confirmatory qHTS for antagonist of cAMP-regulated guanine nucleotide exchange factor 3 (EPAC1) (AID 1645880; active = well fitted curve in the direction sought with a large enough effect; an effect the other way counts as inactive or inconclusive;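 also: plate controls were DMSO only for no effect and full effect of the ATA control for full effect; nearly all actives have a fitted effect of over 55% in size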). The following applies: EPAC1 Rap1B-BODIPY-GDP exchange, fluorescence; series mostly up to 115 µM. Put shortly: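 Nucleotide exchange uses 100 nM EPAC1, 250 nM RAP1B-BODIPY-GDP and 50 uM GDP, with compounds in a concentration-titration series. After 5 min at room temperature, fluorescence (480 nm ex/540 nm em) is read every 5 min for 30 min. Data are normalized to control ATA and DMSO.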

For assay [5] the target is unchanged. Nature of the assay: Confirmatory qHTS for agonist of cAMP-regulated guanine nucleotide exchange factor 3 (EPAC1) (AID 1645881; active = well fitted curve in the direction sought with a large enough effect; an effect the other way counts as inactive or inconclusive;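 also: EPAC1 catalysed release of BODIPY-GDP from Rap1B seen as fluorescence loss; nearly all actives have a fitted effect of over 75% in size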). The following applies: EPAC1 Rap1B BODIPY-GDP exchange fluorescence, 100% = cAMP control response; series mostly up to 154 µM.
Assay [6] deals with Rap guanine nucleotide exchange factor 4 (Homo sapiens) (UniProt Q8WZA2). The assay is described as follows: Confirmatory qHTS for agonist of cAMP-regulated guanine nucleotide exchange factor 4 (EPAC2) (AID 1645884; active = well fitted curve in the direction sought with a large enough effect; an effect the other way counts as inactive or inconclusive;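 also: nucleotide exchange releases bodipy-GDP from Rap1 and this lowers its fluorescence; % is scaled to controls: 0 for no effect and ±100 for the full control effect; nearly all actives have a fitted effect of over 65% in size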). The following applies: EPAC2 GEF activity, Rap1B-BODIPY-GDP fluorescence, percent relative to cAMP agonist control; series mostly up to 154 µM.
Rap guanine nucleotide exchange factor 4 (Homo sapiens), sequence (Q8WZA2 whole entry, looked up): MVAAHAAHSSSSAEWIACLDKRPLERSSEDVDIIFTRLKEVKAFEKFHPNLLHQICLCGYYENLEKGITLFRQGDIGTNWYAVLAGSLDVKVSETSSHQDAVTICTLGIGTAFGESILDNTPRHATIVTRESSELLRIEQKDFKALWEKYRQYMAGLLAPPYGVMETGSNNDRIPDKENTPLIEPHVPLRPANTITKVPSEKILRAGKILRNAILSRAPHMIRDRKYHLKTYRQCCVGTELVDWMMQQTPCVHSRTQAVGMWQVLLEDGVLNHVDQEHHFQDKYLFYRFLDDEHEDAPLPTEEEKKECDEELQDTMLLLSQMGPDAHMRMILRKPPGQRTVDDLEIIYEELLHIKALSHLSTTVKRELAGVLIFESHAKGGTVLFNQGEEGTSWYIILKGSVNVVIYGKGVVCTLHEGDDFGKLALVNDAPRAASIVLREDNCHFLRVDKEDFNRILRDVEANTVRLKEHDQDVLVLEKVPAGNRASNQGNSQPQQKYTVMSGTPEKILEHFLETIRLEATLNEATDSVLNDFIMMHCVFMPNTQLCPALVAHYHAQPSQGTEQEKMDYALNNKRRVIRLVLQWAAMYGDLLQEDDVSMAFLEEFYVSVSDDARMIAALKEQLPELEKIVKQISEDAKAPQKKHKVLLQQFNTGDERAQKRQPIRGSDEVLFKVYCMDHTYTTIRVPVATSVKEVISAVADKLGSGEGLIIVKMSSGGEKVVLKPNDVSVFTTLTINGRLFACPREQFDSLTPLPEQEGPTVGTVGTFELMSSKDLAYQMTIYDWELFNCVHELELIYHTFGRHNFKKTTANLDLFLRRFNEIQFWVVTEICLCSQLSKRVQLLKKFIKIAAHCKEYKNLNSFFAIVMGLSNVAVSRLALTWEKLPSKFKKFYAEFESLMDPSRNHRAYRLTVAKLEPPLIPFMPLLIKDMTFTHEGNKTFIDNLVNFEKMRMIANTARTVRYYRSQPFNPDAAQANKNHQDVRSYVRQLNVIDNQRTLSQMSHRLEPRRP
Assay [7] shares this target. Nature of the assay: Confirmatory qHTS for antagonist of cAMP-regulated guanine nucleotide exchange factor 4 (EPAC2) (AID 1645885; active = well fitted curve in the direction sought with a large enough effect; an effect the other way counts as inactive or inconclusive; also: nearly all actives have a fitted effect of over 25% in size; also: potency is read from the fitted curve at half-maximal effect; as to activity change, negative = inhibition: % is scaled to controls: 0 for no effect and ±100 for the full control effect). The following applies: EPAC2 Rap1B-BODIPY-GDP exchange fluorescence, biochemical; series mostly up to 12.7 µM.

Rap guanine nucleotide exchange factor 3 (Homo sapiens), sequence (O95398 whole entry, looked up): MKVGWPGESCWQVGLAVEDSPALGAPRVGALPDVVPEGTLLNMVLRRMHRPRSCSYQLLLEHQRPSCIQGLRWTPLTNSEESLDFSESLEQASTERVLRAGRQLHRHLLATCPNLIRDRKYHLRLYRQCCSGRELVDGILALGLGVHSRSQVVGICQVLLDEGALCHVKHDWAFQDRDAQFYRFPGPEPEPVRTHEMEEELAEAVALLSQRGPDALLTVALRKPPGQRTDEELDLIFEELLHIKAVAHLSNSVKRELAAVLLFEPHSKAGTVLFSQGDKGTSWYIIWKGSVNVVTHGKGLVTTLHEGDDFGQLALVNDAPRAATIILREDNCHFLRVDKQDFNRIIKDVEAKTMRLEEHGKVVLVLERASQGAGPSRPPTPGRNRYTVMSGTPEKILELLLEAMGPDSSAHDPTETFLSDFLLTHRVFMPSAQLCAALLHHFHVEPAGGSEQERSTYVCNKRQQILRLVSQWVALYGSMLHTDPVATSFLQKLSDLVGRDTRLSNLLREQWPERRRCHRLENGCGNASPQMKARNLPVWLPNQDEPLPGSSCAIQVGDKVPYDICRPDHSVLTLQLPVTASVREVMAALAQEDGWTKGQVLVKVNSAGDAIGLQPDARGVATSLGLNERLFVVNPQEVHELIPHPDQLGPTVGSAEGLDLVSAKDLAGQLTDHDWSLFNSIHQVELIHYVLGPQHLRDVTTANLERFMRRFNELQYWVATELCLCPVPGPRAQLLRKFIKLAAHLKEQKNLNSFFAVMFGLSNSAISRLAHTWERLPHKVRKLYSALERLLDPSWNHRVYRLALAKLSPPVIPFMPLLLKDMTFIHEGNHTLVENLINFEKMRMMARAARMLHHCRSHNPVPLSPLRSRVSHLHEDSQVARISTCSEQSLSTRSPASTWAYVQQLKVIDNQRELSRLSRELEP

`CN(C)[C@@H]1C(=O)C(C(N)=O)=C(O)[C@@]2(O)C(=O)C3=C(O)c4c(O)cccc4[C@@](C)(O)[C@H]3C[C@@H]12`: the Potency result in assay [1], in assay [2] and in assay [3] was “inactive” throughout. Turning to `CCN(CC)C(=S)SSC(=S)N(CC)CC`, the Potency in assay [1] is 891 nM (active) and 7.94 µM (active). For `COc1cc(Cc2cnc(N)nc2N)cc(OC)c1OC`, the Potency result in assay [1] is “inactive”. With `CN(N=O)C(=O)N[C@@H]1[C@@H](O)[C@H](O)[C@@H](CO)O[C@@H]1O`, the activity change, negative = inhibition in assay [1] was -3.87% and -2.3%. For the compound `O=C(O)CCNC(=O)c1ccc(N=Nc2ccc(O)c(C(=O)O)c2)cc1`, in assay [1], the Potency entry was “inactive”. On to `Cc1c2oc3c(C)ccc(C(=O)N[C@@H]4C(=O)N[C@H](C(C)C)C(=O)N5CCC[C@H]5C(=O)N(C)CC(=O)N(C)[C@@H](C(C)C)C(=O)O[C@@H]4C)c3nc-2c(C(=O)N[C@@H]2C(=O)N[C@H](C(C)C)C(=O)N3CCC[C@H]3C(=O)N(C)CC(=O)N(C)[C@@H](C(C)C)C(=O)O[C@@H]2C)c(N)c1=O` (I: T[dV]P[Sar][NMeV] / II: T[dV]P[Sar][NMeV]; ester I:1-I:C, II:1-II:C; linker I:N-II:N via Actinocin(9to1)), for which the activity change, negative = inhibition in assay [1] is -94.7%. As to `C[C@H]1[C@H](NC(=O)/C(=N/OC(C)(C)C(=O)O)c2csc(N)n2)C(=O)N1S(=O)(=O)O` (stereo in doubt), in assay [1], the Potency entry is “inactive”. Take `CC(S)C(=O)NCC(=O)O` (centres undefined): in assay [1], the Potency result was “inactive” and the activity change, negative = inhibition was -22.2%. In the case of `NC1[C@H]2CN(c3nc4c(cc3F)c(=O)c(C(=O)O)cn4-c3ccc(F)cc3F)C[C@@H]12` (some centres undefined), the Potency entry in assay [1] was “inactive”. Regarding `CO/N=C1\CN(c2nc3c(cc2F)c(=O)c(C(=O)O)cn3C2CC2)CC1CN` (centres undefined), in assay [1], the activity change, negative = inhibition was -12.6%. Consider `CC[C@@H](CO)NC(=O)[C@@H]1C=C2c3cccc4c3c(cn4C)C[C@H]2N(C)C1`, for which the Potency result with Papain (Carica papaya) is “inactive”. For the compound `CCCCc1oc2ccc(NS(C)(=O)=O)cc2c1C(=O)c1ccc(OCCCN(CCCC)CCCC)cc1`, the Potency in assay [1] was 11.2 µM (active). On the same count and under the same terms, then `Cc1ccc(NC(=O)c2ccc(CN3CCN(C)CC3)cc2)cc1Nc1nccc(-c2cccnc2)n1`, with 35.5 µM (active).

As for `CS(=O)(=O)OCCCCOS(C)(=O)=O`, in assay [1], the Potency entry was “inactive” and the activity change, negative = inhibition was -16.9%. Take `CN(C)CCCN1c2ccccc2CCc2ccc(Cl)cc21`: the Potency in assay [1] is 28.2 µM (active). The same measure, in the same setting: then `CCN(CC)CCNC(=O)c1c(C)[nH]c(/C=C2\C(=O)Nc3ccc(F)cc32)c1C`, with 25.1 µM (active). As to `Fc1ccc(C(OCCN2CCN(CCCc3ccccc3)CC2)c2ccc(F)cc2)cc1`, the Potency in assay [1] was 17.8 µM (active); in assay [2] it was 6.68 µM (active) and 11.8 µM (active). Besides, the Potency entry with Papain (Carica papaya) was “inactive”.

As for `Cc1ccc(S(=O)(=O)N[C@@H](CCCCN)C(=O)CCl)cc1`, the Potency with Papain (Carica papaya) is 14.1 µM (active). For the same compound, in assay [3], the Potency entry is “inactive”. `Cc1ccsc1C(=CCCN1CCC[C@@H](C(=O)O)C1)c1sccc1C`: the activity change, negative = inhibition in assay [1] is -13.3%. Consider `CC(=O)Oc1ccccc1C(=O)Nc1ncc([N+](=O)[O-])s1`, for which the Potency in assay [1] was 5.62 µM (active) and inactive. Turning to `O=c1[nH]c2ccccc2n1C1CCN(CCCC(c2ccc(F)cc2)c2ccc(F)cc2)CC1`, the Potency entry (in the assay with Papain (Carica papaya); in assay [4]) was “inactive” in each case. Moreover, the Potency was 23.7 µM (active) and 5.78 µM (active) in assay [2]; 16.8 µM (active) and 5.78 µM (active) in assay [3]. In addition, the compound was called inactive in assay [5] and in assay [6].

For the compound `CC1Cc2ccccc2N1NC(=O)c1ccc(Cl)c(S(N)(=O)=O)c1` (centres undefined), in assay [1], the Potency entry was “inactive” and the activity change, negative = inhibition came to 3.64%. For the compound `Oc1cc(Cl)ccc1Oc1ccc(Cl)cc1Cl`, the figures for the Potency in assay [1], in assay [2] and in assay [7] were 25.1 µM (active), 6.24 µM (active) and 52 µM (active), respectively. Further, the call in assay [5] was inactive.

Regarding `Clc1ccc(COC(Cn2ccnc2)c2ccc(Cl)cc2Cl)cc1` (centres undefined), the call in assay [5] and in assay [6] was inactive. The Potency in assay [7] is 44.1 µM (active) and inactive. In the case of `CC(C)C[C@H](NC(=O)[C@H](CCc1ccccc1)NC(=O)CN1CCOCC1)C(=O)N[C@@H](Cc1ccccc1)C(=O)N[C@@H](CC(C)C)C(=O)[C@@]1(C)CO1`, the activity change, negative = inhibition in assay [1] was -96% and -97.8%. On the same count and under the same terms, then `COc1cc([C@@H]2c3cc4c(cc3[C@H](O)[C@H]3COC(=O)[C@H]23)OCO4)cc(OC)c1OC`, with -79.7%.

As to `CCN(C(C)=O)c1cccc(-c2ccnc3c(C#N)cnn23)c1`, the Potency result in assay [2] is “inactive”. For `Cc1c(OCC(F)(F)F)ccnc1CS(=O)c1nc2ccccc2[nH]1` (centres undefined), in assay [1], the Potency result was “inactive”. Consider `Oc1cccc2cccnc12`, for which the activity change, negative = inhibition in assay [1] was -23.4%. Moreover, the Potency in assay [2] was 15.4 µM (active) and inactive. In the case of `C[C@]12C/C(=C/O)C(=O)C[C@@H]1CC[C@@H]1[C@@H]2CC[C@@]2(C)[C@H]1CC[C@]2(C)O`, the Potency in assay [2] was 13.3 µM (active); in assay [3] it was 23.7 µM (active). As to `O[C@@H](CNC[C@H](O)[C@H]1CCc2cc(F)ccc2O1)[C@@H]1CCc2cc(F)ccc2O1`, the Potency in assay [1] is 22.4 µM (active). On to `Cn1cnc([N+](=O)[O-])c1Sc1ncnc2nc[nH]c12`, for which, in assay [1], the Potency entry is “inactive” and the activity change, negative = inhibition is -53.9%. With `CC(C)C[C@H](NC(=O)[C@H](Cc1ccccc1)NC(=O)c1cnccn1)B(O)O`, the activity change, negative = inhibition in assay [1] was -95.1%.
